GPT2 inh – inhibitors of human GPT2 alanine aminotransferase; Recombinant GPT2, coupled pyruvate oxidase/HRP Amplex Red fluorescence; Potency, µM (titrated, usually from 57.7 µM), most hits filed as inhibitors; actives 0.25% (n = 100,000); AID 1671188; also: nearly all actives have a fitted effect of over 60% in size
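Fluorescence read-out: pyruvate from GPT2 turnover coupled to pyruvate oxidase, HRP and Amplex Red (0.2mM ThPP, 0.2U/mL PO and HRP, 50uM Amplex final). Substrates 250uM a-KG, 2mM L-alanine; enzyme 10ng/uL; 30 min RT.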
HEK cytotox – kills HEK 293 cells | Potency, µM (titrated, usually from 115 µM), most hits filed as inhibitors | HEK 293 viability, ATP luminescence (CellTiter-Glo), 48-72 h | actives 6.6% (n = 94,000) | AID 1345083; also: nearly all actives have a fitted effect of over 60% in size
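HEK 293 cells at 250 cells/well were exposed to compounds by pintool transfer for 48 or 72 hr at 37 degree Celsius, 5% CO2. Viability was read as ATP-coupled luminescence with CellTiter-Glo after 10 min at room temperature.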
FLuc inh – blocks purified firefly luciferase enzyme activity; P08659; purified P. pyralis luciferase, luminescence, biochemical; Potency, µM (titrated, usually from 115 µM), actives largely listed as inhibitors; actives 2.5% (n = 76,000); AID 1347043; also: nearly all actives have a fitted effect of over 65% in size
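Luminescence read by CCD imaging after purified firefly luciferase (10nM final) was added to substrate buffer holding 10uM D-luciferin and 10uM ATP, pH 7.5, pre-dosed with compound.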
hNpr1 antagonist – human Npr1 receptor antagonism; P16066; HEK293 hNpr1 GloSensor cGMP, ANP-stimulated luminescence; Potency, µM (titrated, usually from 46.3 µM), actives largely listed as inhibitors; actives 1.6% (n = 76,000); AID 1347048; calls by dose curve; also: nearly all actives have a fitted effect of over 60% in size
Target sequence (P16066 whole entry, looked up): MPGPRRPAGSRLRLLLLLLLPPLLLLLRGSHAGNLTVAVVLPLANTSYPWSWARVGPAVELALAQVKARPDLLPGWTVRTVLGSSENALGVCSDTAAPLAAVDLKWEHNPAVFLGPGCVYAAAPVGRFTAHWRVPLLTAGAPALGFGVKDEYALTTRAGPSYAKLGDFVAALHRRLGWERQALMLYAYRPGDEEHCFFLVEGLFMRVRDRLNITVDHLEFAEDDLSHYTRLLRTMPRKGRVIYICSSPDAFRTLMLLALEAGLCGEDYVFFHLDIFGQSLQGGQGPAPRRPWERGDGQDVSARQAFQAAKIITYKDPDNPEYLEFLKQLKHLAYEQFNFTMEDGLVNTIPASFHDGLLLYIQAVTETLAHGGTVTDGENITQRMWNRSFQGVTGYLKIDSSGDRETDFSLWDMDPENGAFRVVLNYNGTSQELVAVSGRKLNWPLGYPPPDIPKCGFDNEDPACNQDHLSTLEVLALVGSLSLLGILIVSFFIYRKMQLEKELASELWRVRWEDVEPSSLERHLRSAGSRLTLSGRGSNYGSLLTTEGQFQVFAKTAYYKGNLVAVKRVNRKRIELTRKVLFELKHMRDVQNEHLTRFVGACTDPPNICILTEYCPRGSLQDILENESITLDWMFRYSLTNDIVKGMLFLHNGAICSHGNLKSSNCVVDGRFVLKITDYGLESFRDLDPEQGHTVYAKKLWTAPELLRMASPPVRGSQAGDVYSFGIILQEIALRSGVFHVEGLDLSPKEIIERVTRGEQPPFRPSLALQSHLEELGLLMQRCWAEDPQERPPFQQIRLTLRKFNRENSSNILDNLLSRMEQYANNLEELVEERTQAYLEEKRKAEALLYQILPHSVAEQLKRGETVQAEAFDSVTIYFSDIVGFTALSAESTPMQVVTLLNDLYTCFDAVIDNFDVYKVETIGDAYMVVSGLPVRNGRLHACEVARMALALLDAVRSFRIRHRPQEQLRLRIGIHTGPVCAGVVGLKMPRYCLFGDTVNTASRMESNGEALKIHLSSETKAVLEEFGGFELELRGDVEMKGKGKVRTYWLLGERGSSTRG
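Compound pre-incubated 30 min at room temperature on GloSensor-loaded HEK293 cells stably carrying hNpr1 and the pGS-40F cGMP biosensor. Stimulation uses hNppA at 0.1 nM final; luminescence is taken at baseline and 20 min post-agonist.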
NIH3T3 tox – kills NIH 3T3 cells | actives 4.3% (n = 94,000) | Potency, µM (top dose mostly 96.7 µM), usual class: inhibitors | AID 1345082 | NIH 3T3 viability, CellTiter-Glo ATP luminescence, 48-72 h; also: nearly all actives have a fitted effect of over 55% in size
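Viability of NIH 3T3 cells after 48 or 72 hr compound treatment at 37 °C was assessed by CellTiter-Glo, with luminescence imaged following a 10 min room-temperature step.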
NPR1 antag cnf – hNpr1 antagonism, confirmation assay; Potency, µM (highest dose often 57.6 µM), actives largely listed as inhibitors; shares compounds with hNpr1 antagonist; HEK293 hNpr1 cGMP GloSensor luminescence, ANP-stimulated; actives 76% (n = 1,400); AID 1347044; calls by dose curve; also: nearly all actives have a fitted effect of over 70% in size
NPR2 antag – selectivity test of Npr1 antagonists against human Npr2. shares compounds with hNpr1 antagonist. HEK293 hNpr2 GloSensor cGMP luminescence, CNP-stimulated. Potency, µM (series often up to 57.6 µM), actives largely listed as inhibitors. actives 67% (n = 1,400). AID 1347046; calls by dose curve; also: nearly all actives have a fitted effect of over 70% in size
FLuc counter – FLuc enzyme inhibition, Npr1 counter-screen. Potency, µM (top dose mostly 57.6 µM), usual class: inhibitors. purified FLuc enzyme, luminescence, Km substrate. shares compounds with hNpr1 antagonist. actives 0.7% (n = 1,400)
GloSensor ctrl – reduces cGMP signal in GloSensor control cells; Potency, µM (top dose mostly 57.6 µM), actives largely listed as inhibitors; HEK293 GloSensor cGMP, SNP-stimulated, luminescence; actives 69% (n = 1,400); shares compounds with hNpr1 antagonist; calls by dose curve; also: nearly all actives have a fitted effect of over 70% in size
Of the large screens only hits and unclear results are named; the others gave an inactive call (follow-up assays come after a bar, where shown). A selection: hits, their analogues and other compounds. The true share with any hit is near 10%. Unless noted, calls follow the shape of the dose curve; as a rule, active = well fitted curve in the direction sought with a large enough effect; inconclusive = small, poorly fitted or top-dose-only effect, or another doubt; inactive = no such curve, though single readings can be large; an effect the other way counts as inactive or inconclusive.

O=C(Nc1ccc(Cl)cc1)N1Cc2[nH]cnc2C[C@H]1c1nc(-c2ccccc2)no1	HEK cytotox 79µM, NIH3T3 tox 32µM | NPR1 antag cnf inconclusive | NPR2 antag inconclusive | FLuc counter inconclusive | GloSensor ctrl inactive
CCNC(=O)Nc1ccc(OCC(=O)NCc2ccc(N3CCOCC3)cc2)nc1	none
CC(C)CCN1CCn2c(nn(-c3ccc([N+](=O)[O-])cc3)c2=O)C1	HEK cytotox inconclusive, hNpr1 antagonist inconclusive, NIH3T3 tox inconclusive
COc1ccc(N2CCN(c3nc(C(=O)NCc4ccc(C)cc4)cs3)CC2)cc1	HEK cytotox 28µM, hNpr1 antagonist 4.5µM | NPR1 antag cnf 7.7µM | NPR2 antag 11µM | FLuc counter inactive | GloSensor ctrl 8.6µM
O=C(NC1CCN(c2ccnc3ccnn23)C1)c1ccc(C(F)(F)F)cc1 (centres undefined)	HEK cytotox inconclusive, NIH3T3 tox inconclusive (no result: FLuc inh, hNpr1 antagonist)
COc1c(C)cccc1C(=O)N1CCOC(c2ccc(Cl)c(Cl)c2)C1 (centres undefined)	HEK cytotox inconclusive, hNpr1 antagonist 10µM, NIH3T3 tox inconclusive | NPR1 antag cnf 17µM | NPR2 antag 19µM | FLuc counter inactive | GloSensor ctrl 15µM
COc1ccc(N2CCN(c3nc(C(=O)NCc4cccc(C)c4)cs3)CC2)cc1	GPT2 inh inconclusive, HEK cytotox 18µM, hNpr1 antagonist 16µM, NIH3T3 tox inconclusive | NPR1 antag cnf 15µM | NPR2 antag 15µM | FLuc counter inactive | GloSensor ctrl 12µM
COc1ccc(CNC(=O)c2ccc(Cn3ccn4nc5c(c4c3=O)CCCC5)cc2)cc1	HEK cytotox 20µM, hNpr1 antagonist 11µM, NIH3T3 tox inconclusive | NPR1 antag cnf 27µM | NPR2 antag 27µM | FLuc counter inactive | GloSensor ctrl 27µM
CCNC(=O)C1C(c2cccc(NC(=O)c3ccccc3)c2)OC(=O)N1Cc1ccccc1 (centres undefined)	HEK cytotox inconclusive, FLuc inh inconclusive
COCCOc1ncccc1-c1noc([C@@H]2CCCN2Cc2ccc(C(=O)O)cc2)n1	none
CCc1cnc(C)nc1N1CCOC(c2ccc(Cl)cc2)C1 (centres undefined)	GPT2 inh inconclusive, HEK cytotox 11µM, hNpr1 antagonist 10µM, NIH3T3 tox inconclusive | NPR1 antag cnf 14µM | NPR2 antag 15µM | FLuc counter inactive | GloSensor ctrl 12µM
Cc1ccc(C(=O)N2CC(N(Cc3cccnc3)S(C)(=O)=O)C2)s1	none
O=C1CCCN1CC(=O)N1CC(Oc2ccccc2-c2nc(C3CC3)no2)C1	none
COc1ccc(NC(=O)Cn2c(N(C)Cc3ccccc3)nc(C)cc2=O)cc1	HEK cytotox 45µM, hNpr1 antagonist 11µM, NIH3T3 tox inconclusive | NPR1 antag cnf 19µM | NPR2 antag inconclusive | FLuc counter inactive | GloSensor ctrl 15µM
O=C1COc2ccc(NCc3cccs3)nc2CN1CCOc1ccccc1	HEK cytotox 89µM, hNpr1 antagonist 14µM, NIH3T3 tox inconclusive | NPR1 antag cnf 20µM | NPR2 antag 22µM | FLuc counter inactive | GloSensor ctrl 18µM
